{"source": "the supplement of paper PMC12636033", "note": "± gives the standard deviation of the averaged measurements. In all, about 33,000 sequences were measured (“E-score (rank enrichment, -0.5 to 0.5)”: median about -0.0075, highest 2% from about 0.23 on). This is one part of a sample in which the highest values are shown more often than they occur."}
{"system": "WT Max(13-93) synthetic (M65Nle)", "assay": "PBM 8-mer E-score (E-score (rank enrichment, -0.5 to 0.5)); higher = stronger preferential binding", "experimental": "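Protein binding microarray (universal PBM chip covering all 10-mers in fixed probe flanks) with chemically synthesized human Max(13-93) bHLH-LZ analogs (not full-length Max) bearing noncanonical residues (hArg, Tha, Aib, Nle at 65) and aromatic Cys staples. Read-out per 8-mer (and its reverse complement): E-score (rank-based enrichment, -0.5 to 0.5) and Z-score of median probe intensity.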"}
{"sequence": "CATGCCGC", "PBM 8-mer E-score": "0.0835 ± 0.051"}
{"sequence": "GATAATTA", "PBM 8-mer E-score": "0.157 ± 0.17"}
{"sequence": "CGTATACC", "PBM 8-mer E-score": "-0.109 ± 0.063"}
{"sequence": "CCGTGTCA", "PBM 8-mer E-score": "0.0378 ± 0.022"}
{"sequence": "CTTAATTC", "PBM 8-mer E-score": "0.258 ± 0.0064"}
{"sequence": "CTAATATA", "PBM 8-mer E-score": "0.203 ± 0.012"}
{"sequence": "ATACGCAA", "PBM 8-mer E-score": "0.241 ± 0.0012"}
{"sequence": "CCCGGAAG", "PBM 8-mer E-score": "-0.252 ± 0.034"}
{"sequence": "GAAGAACA", "PBM 8-mer E-score": "0.209 ± 0.057"}
{"sequence": "GCGGGCCA", "PBM 8-mer E-score": "-0.176 ± 0.11"}
{"sequence": "CACGTGGA", "PBM 8-mer E-score": "0.4856 ± 0.0019"}
{"sequence": "GAAGGTAC", "PBM 8-mer E-score": "-0.096 ± 0.22"}
{"sequence": "CAATATAG", "PBM 8-mer E-score": "0.117 ± 0.021"}
{"sequence": "CCAGCGGA", "PBM 8-mer E-score": "-0.175 ± 0.022"}
{"sequence": "GGTTTGTA", "PBM 8-mer E-score": "-0.0081 ± 0.036"}
{"sequence": "ACGCTACA", "PBM 8-mer E-score": "0.275 ± 0.013"}
{"sequence": "TCTACAAA", "PBM 8-mer E-score": "0.0553 ± 0.18"}
{"sequence": "CAAGTAGC", "PBM 8-mer E-score": "-0.0222 ± 0.13"}
{"sequence": "ATATATGA", "PBM 8-mer E-score": "0.0913 ± 0.21"}
{"sequence": "CATAAGCG", "PBM 8-mer E-score": "-0.0132 ± 0.16"}
{"sequence": "CATTATTC", "PBM 8-mer E-score": "0.137 ± 0.063"}
{"sequence": "CGCACAGA", "PBM 8-mer E-score": "-0.00527 ± 0.17"}
{"sequence": "ATTGTGCC", "PBM 8-mer E-score": "0.174 ± 0.071"}
{"sequence": "CGTTATCA", "PBM 8-mer E-score": "0.044 ± 0.015"}
{"sequence": "AAGATATC", "PBM 8-mer E-score": "0.0756 ± 0.073"}
{"sequence": "AATGTTGA", "PBM 8-mer E-score": "-0.0484 ± 0.091"}
{"sequence": "CAGAACCA", "PBM 8-mer E-score": "-0.0491 ± 0.0095"}
{"sequence": "ACGCATGG", "PBM 8-mer E-score": "0.243 ± 0.026"}
{"sequence": "GCATGGTA", "PBM 8-mer E-score": "0.185 ± 0.032"}
{"sequence": "AATAAAAG", "PBM 8-mer E-score": "0.206 ± 0.037"}
{"sequence": "ATATAAGA", "PBM 8-mer E-score": "0.257 ± 0.1"}
{"sequence": "TCTAATAA", "PBM 8-mer E-score": "0.272 ± 0.069"}
{"sequence": "CCATGACC", "PBM 8-mer E-score": "-0.0452 ± 0.14"}
{"sequence": "CAACCACA", "PBM 8-mer E-score": "-0.0966 ± 0.041"}
{"sequence": "GGTATCTA", "PBM 8-mer E-score": "0.0126 ± 0.011"}
{"sequence": "GACAACCC", "PBM 8-mer E-score": "0.0334 ± 0.15"}
{"sequence": "GTCCTTAA", "PBM 8-mer E-score": "0.063 ± 0.0053"}
{"sequence": "CTCGTTCC", "PBM 8-mer E-score": "-0.0941 ± 0.0052"}
{"sequence": "CGGACGAG", "PBM 8-mer E-score": "-0.203 ± 0.017"}
{"sequence": "AGTAAACG", "PBM 8-mer E-score": "0.0125 ± 0.018"}
{"sequence": "CCGCTCGC", "PBM 8-mer E-score": "-0.0861 ± 0.086"}
{"sequence": "CAACTCGG", "PBM 8-mer E-score": "-0.13 ± 0.11"}
{"sequence": "CTATGTGC", "PBM 8-mer E-score": "0.0889 ± 0.047"}
{"sequence": "CCCTTTGC", "PBM 8-mer E-score": "-0.0228 ± 0.044"}
{"sequence": "AGAGCACA", "PBM 8-mer E-score": "-0.0234 ± 0.086"}
{"sequence": "CGTTCTGC", "PBM 8-mer E-score": "-0.108 ± 0.038"}
{"sequence": "CAAACAGC", "PBM 8-mer E-score": "0.244 ± 0.0038"}
{"sequence": "ATATAATA", "PBM 8-mer E-score": "0.256 ± 0.035"}
{"sequence": "CAGTATCG", "PBM 8-mer E-score": "-0.0719 ± 0.0012"}
{"sequence": "AACGACGA", "PBM 8-mer E-score": "-0.113 ± 0.23"}
{"sequence": "CACGTGAC", "PBM 8-mer E-score": "0.4879 ± 0.0015"}
{"sequence": "CCAATGGC", "PBM 8-mer E-score": "-0.126 ± 0.23"}
{"sequence": "AAGTGCCT", "PBM 8-mer E-score": "-0.106 ± 0.055"}
{"sequence": "ATCAATTA", "PBM 8-mer E-score": "0.225 ± 0.04"}
{"sequence": "ACAGCATG", "PBM 8-mer E-score": "0.305 ± 0.01"}
{"sequence": "AAGTATAA", "PBM 8-mer E-score": "0.225 ± 0.069"}
{"sequence": "CGCACGCG", "PBM 8-mer E-score": "0.167 ± 0.051"}
{"sequence": "TATTAATA", "PBM 8-mer E-score": "0.19 ± 0.021"}
{"sequence": "TAGGTGCA", "PBM 8-mer E-score": "0.0931 ± 0.075"}
{"sequence": "CAACGCAG", "PBM 8-mer E-score": "-0.158 ± 0.021"}
{"sequence": "ATATGATA", "PBM 8-mer E-score": "0.302 ± 0.013"}
{"sequence": "AAATGACG", "PBM 8-mer E-score": "0.0648 ± 0.073"}
{"sequence": "GACGTGTA", "PBM 8-mer E-score": "-0.0197 ± 0.094"}
{"sequence": "TATAACAA", "PBM 8-mer E-score": "0.24 ± 0.026"}
{"sequence": "CCTCAAAA", "PBM 8-mer E-score": "0.192 ± 0.0034"}
{"sequence": "CAATCCAG", "PBM 8-mer E-score": "0.0833 ± 0.0029"}
{"sequence": "AACAATAT", "PBM 8-mer E-score": "0.252 ± 0.089"}
{"sequence": "ACAATTGC", "PBM 8-mer E-score": "0.129 ± 0.021"}
{"sequence": "CACGTATG", "PBM 8-mer E-score": "0.0325 ± 0.16"}
{"sequence": "CGCGGTTA", "PBM 8-mer E-score": "-0.0113 ± 0.021"}
{"sequence": "ATGATAAT", "PBM 8-mer E-score": "0.251 ± 0.078"}
{"sequence": "TCAACTCA", "PBM 8-mer E-score": "-0.088 ± 0.024"}
{"sequence": "CACATGGA", "PBM 8-mer E-score": "0.37 ± 0.02"}
{"sequence": "ACGGCCAT", "PBM 8-mer E-score": "-0.0405 ± 0.11"}
{"sequence": "GCATGTCA", "PBM 8-mer E-score": "0.208 ± 0.011"}
{"sequence": "CTATTAAA", "PBM 8-mer E-score": "0.173 ± 0.011"}
{"sequence": "ATCATGAT", "PBM 8-mer E-score": "0.312 ± 0.0072"}
{"sequence": "AACAATAG", "PBM 8-mer E-score": "-0.112 ± 0.17"}
{"sequence": "AACCATTG", "PBM 8-mer E-score": "0.0448 ± 0.0034"}
{"sequence": "ATCTCAAA", "PBM 8-mer E-score": "-0.0195 ± 0.13"}
{"sequence": "AATAAAAA", "PBM 8-mer E-score": "0.256 ± 0.11"}
{"sequence": "AACTACAG", "PBM 8-mer E-score": "-0.0267 ± 0.018"}
{"sequence": "GAAGAATA", "PBM 8-mer E-score": "0.104 ± 0.034"}
{"sequence": "TATGTCAA", "PBM 8-mer E-score": "0.287 ± 0.054"}
{"sequence": "CATATACA", "PBM 8-mer E-score": "0.271 ± 0.067"}
{"sequence": "CGCGCCCA", "PBM 8-mer E-score": "0.0179 ± 0.03"}
